The record followed here is PubChem BioAssay AID1851 (National Center for Advancing Translational Sciences (NCATS), 2009).

Broadly, the AC50 is the midpoint of the concentration-response curve, whichever way the signal moves.

SMILES strings stand for the structures. Values joined by “and” are separate entries in the source; they are usually repeats but may differ in a detail not shown here. Identical values can stand only once. Hit rate of the full screen: of about 16,000 compounds, about 5,100 (32%) were called active. Roughly 25% stayed inconclusive and do not appear here. This is one part of the list. Unmarked numbers belong to inactive results. Calls follow the shape of the dose curve; as a rule, active = well fitted curve in the direction sought with a large enough effect; inconclusive = small, poorly fitted or top-dose-only effect, or effect the other way; inactive = no such curve, though single readings can be large or run the other way. Peptide text beside a SMILES is read from it.
% is scaled to controls: 0 for no effect and ±100 for the full control effect.

Cytochrome P450 3A4 (Homo sapiens), sequence (P08684 whole entry, looked up): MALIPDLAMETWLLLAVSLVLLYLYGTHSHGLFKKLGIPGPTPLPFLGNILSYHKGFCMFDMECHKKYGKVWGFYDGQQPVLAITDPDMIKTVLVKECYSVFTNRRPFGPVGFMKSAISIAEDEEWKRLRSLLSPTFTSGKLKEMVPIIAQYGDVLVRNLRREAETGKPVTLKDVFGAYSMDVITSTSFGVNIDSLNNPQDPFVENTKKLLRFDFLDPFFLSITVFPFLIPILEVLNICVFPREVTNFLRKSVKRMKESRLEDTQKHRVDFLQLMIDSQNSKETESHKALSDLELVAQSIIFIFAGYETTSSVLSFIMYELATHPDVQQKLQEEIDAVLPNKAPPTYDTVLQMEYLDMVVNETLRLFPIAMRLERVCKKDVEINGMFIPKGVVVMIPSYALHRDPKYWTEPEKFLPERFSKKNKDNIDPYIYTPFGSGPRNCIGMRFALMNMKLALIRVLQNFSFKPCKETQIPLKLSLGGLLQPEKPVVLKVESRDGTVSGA

The test concerns the target Cytochrome P450 3A4 (Homo sapiens) (UniProt P08684). Description: Cytochrome panel assay with activity outcomes. The note with it: recombinant CYP, pro-luciferin dealkylation, luminescence, p450-cyp3a4; series mostly up to 57.1 µM.
For `CCCCc1n[nH]c2c1/C(=N/O)CC(c1ccccc1)C2` (stereo not drawn), the AC50 is 12.6 µM (active).
For `COc1ccc(Sc2nc3ccccc3n3c(C(F)(F)F)nnc23)cc1`, the activity, negative = inhibition is -0.72% [at 11.4 µM].
With `CCOC(=O)N1CCN(C(=O)c2ccc(Cl)c(S(=O)(=O)N3CCOCC3)c2)CC1`, the activity, negative = inhibition is -3.04% [at 2.29 µM].
`O=C(Oc1c(Br)cc(C(=S)N2CCOCC2)cc1Br)c1ccc(Cl)cc1`: the activity, negative = inhibition is -1.32% [at 2.29 µM].
For `CCCC[C@@H]1C[C@H]1C(NC(=O)c1ccco1)c1ccc(C(=O)OC)cc1` (stereo partly drawn), the AC50 was 15.8 µM (active).
Turning to `NCCCCNCCCN`, the AC50 entry is “inactive”.
Take `O=C(/C=C/c1ccccc1)NNC(=O)c1cccnc1`: the activity, negative = inhibition is -12% [at 2.29 µM].
On to `COc1ccc(-c2nc3cnc(Nc4ccccc4)nc3n(CCC#N)c2=O)cc1`, for which the AC50 result was “inactive”.
For `CC(=O)Nc1ccc(OCC(O)Cn2cnc3ccccc32)cc1` (stereo not drawn), the AC50 is 14.1 µM (active).
Still for that read-out and setting: as for `Clc1cccc(CSc2nnc(-c3sccc3-n3cccc3)o2)c1`, the figure is 8.91 µM (active); as for `O=C(N/N=C/c1ccc2c(c1)OCO2)/C(=C/c1ccc2c(c1)OCO2)NC(=O)c1ccccc1`, 1.12 µM (active).
On the same count and under the same terms, to `COc1ccc2oc(=O)c(NC(=O)C3CCCCC3)cc2c1` belongs “inactive”.
Same read-out and setting: as for `CCCCOc1ccc(OC(=O)c2cccnc2)cc1`, the entry is “inactive”; as for `COc1cc2c(cc1OC)-c1cc(NCc3ccccn3)nc(=O)n1CC2`, “inactive”.
As to `NC(=O)OCC(COC(N)=O)c1ccccc1`, the AC50 entry is “inactive”.
The same measure, in the same setting: as for `COC(=O)c1ccc(C(=O)OC)c(NC(=O)CSCc2ccc(Br)cc2)c1`, the figure is 12.6 µM (active); as for `CCc1cccc2c(-c3ccccc3)c3c(nc12)OCC3`, “inactive”; as for `COc1ccccc1CCn1c(=O)c(-c2cccc(F)c2)nc2cncnc21`, 3.16 µM (active).
`CC(=O)N1CC2(CC2)CC1c1ccccc1` (stereo not drawn): the AC50 result is “inactive”.
The same measure, in the same setting: as for `Cc1ccc(-c2ccc(/C=N/NC(=S)Nc3ccccc3)o2)cc1[N+](=O)[O-]`, the figure is 7.08 µM (active); as for `COc1cccc(-c2ccc3ncnc(N4CCN(C)CC4)c3c2)c1`, 15.8 µM (active).
On to `Cc1cccc(-n2cnc(C(=O)NC3CCCCCC3)c2)n1`, for which the AC50 was 14.1 µM (active).
Same read-out and setting: as for `COC(=O)c1sccc1NC(=O)CSc1cc(Cl)ccc1Cl`, the figure is 22.4 µM (active).
In the case of `Cc1cc(C)nc(NC(=O)/C=C/c2ccc(Cl)cc2Cl)c1`, the activity, negative = inhibition was 4.58% [at 2.29 µM].
Take `COc1ccc(C[C@@](C)(N)C(=O)O)cc1OC`: the AC50 entry was “inactive”.
Still for that read-out and setting: as for `O[C@@H](C1=C/C(=C\c2ccncc2)c2ccccc21)c1ccncc1`, the figure is 0.794 µM (active); as for `CC(=O)NCCNc1ncnc2ccc(-c3ccoc3)cc12`, “inactive”; as for `Cc1nnc(NS(=O)(=O)c2ccc(N)cc2)s1`, “inactive”.
As to `CNS(=O)(=O)c1ccccc1C(=N)c1ccccc1`, the activity, negative = inhibition is -6.85% [at 11.4 µM].
In the case of `CCN(CCO)C[C@H]1CCC[C@H]2CCCC[C@@H]21`, the activity, negative = inhibition is -20% [at 11.4 µM].
For the compound `O=S(=O)(O)c1ccc(N=Nc2ccc3c(S(=O)(=O)O)cccc3c2O)c2ccccc12`, the activity, negative = inhibition is -9.88% [at 11.4 µM].
Still for that read-out and setting: to `O=C1C[C@H](c2ccccc2)[C@@H](c2ccc(Br)cc2)O1` belongs 1.97% [at 11.4 µM].
In the case of `Cc1cc(Cc2c(C)c(C)c(Cc3cc(C)cc(C(C)(C)C)c3O)c(C)c2C)c(O)c(C(C)(C)C)c1`, the activity, negative = inhibition is 0.196% [at 11.4 µM].
As for `c1ccc2sc(N3CCN(Cc4ccc5c(c4)OCO5)CC3)nc2c1`, the concentration at half-maximal activity (AC50) is 0.631 µM (active).
The same measure, in the same setting: as for `O=S(=O)(c1cccc2c(Cl)cccc12)N1CCCNCC1`, the figure is 5.01 µM (active) and 3.98 µM (active); as for `CCOc1ccc(N(C(=O)/C=C/C(=O)Nc2cc(C)on2)C(C(=O)NC2CCCC2)c2ccccc2C)cc1` (stereo not drawn), 0.891 µM (active).
With `O=C(CSc1ncnc2nc[nH]c12)c1ccccc1`, the activity, negative = inhibition is -16.5% [at 11.4 µM].
Regarding `Cc1ccc(SCc2[nH]nc3c2C(C(C)C)C(C#N)=C(N)O3)cc1` (stereo not drawn), the activity, negative = inhibition is -16.4% [at 2.29 µM].
The same measure, in the same setting: as for `CCN(CC)CC#CCC(C)(c1ccccc1)c1ccccc1`, the figure is -27.1% [at 2.29 µM]; as for `COc1ccc2c3c(ccc2c1)N[C@H](C(=O)O)CC3`, -10.2% [at 11.4 µM].
For `CC(Sc1nnc(C(C)N(C)C)n1-c1ccc(Cl)cc1)C(=O)Nc1ccc2c(c1)OCO2` (stereo not drawn), the AC50 is 0.891 µM (active).
The same measure, in the same setting: as for `CN(C)C(=O)c1ccc(-c2cncnc2NCCc2cnc[nH]2)cc1`, the figure is 6.31 µM (active); as for `COc1cccc(-c2ccc3ncnc(NCc4cccnc4)c3c2)c1`, 1 µM (active).
`CCc1cccc(N(C)C(N)=Nc2cccc3ccccc23)c1`: the AC50 result is “inactive”.
Regarding `COC(=O)[C@H](C)NC(=O)[C@@H](C)CO`, the activity, negative = inhibition is -19.6% [at 11.4 µM].
For the compound `O=C(O)C1CCCN1C(=O)OCc1ccccc1` (stereo not drawn), the AC50 result was “inactive”.
Same read-out and setting: as for `CCOc1cc(/C=C2/SC(=O)N(CC(=O)N3CCc4ccccc4C3)C2=O)ccc1OCC(=O)O`, the entry is “inactive”; as for `Cc1ccccc1-c1cncnc1N(C)Cc1ccco1`, 1.58 µM (active).
In the case of `CO[C@@H]1CC[C@@]2(C)[C@@H](CC[C@@]3(C)[C@H]2CC=C2[C@H]4CC(C)(C)[C@H](O)[C@@H](OC(C)=O)[C@]4(CO)[C@H](O)C[C@]23C)[C@@]1(C)CO` (tested in a mixture with another compound), the AC50 entry is “inactive”.
Still for that read-out and setting: to `CC(C)(C)C(=O)OCc1cn(-c2ccc(Cl)cc2)nn1` belongs “inactive”.
As for `CCCCSC(=S)N(C)C1CCS(=O)(=O)C1` (stereo not drawn), the AC50 result is “inactive”.
With `CCc1cccc2nc3c(c([Si](C)(C)C)c12)Cn1c-3cccc1=O`, the AC50 was 12.6 µM (active).
Same read-out and setting: to `c1ccc(-c2nc(-c3cccs3)[nH]c2-c2ccccc2)cc1` belongs 11.2 µM (active); to `COc1cccc(C(=O)Nc2ccc(-c3nnc(-c4ccco4)o3)cc2)c1`, 4.47 µM (active).
With `CC(C)CN1CCC2(CC1)CCN(C(=O)c1csnn1)CC2`, the AC50 entry is “inactive”.
With `COc1ccc(-c2nc3cnc(N4CCOCC4)nc3n(Cc3cccs3)c2=O)cc1`, the AC50 result is “inactive”.
Regarding `Cc1sc2nc(C3CC3)nc(SCC(=O)N3CC(=O)Nc4ccccc43)c2c1C`, the AC50 is 2.24 µM (active).
Take `Clc1ccc(Cl)c(SCCCN2CCNCC2)c1`: the activity, negative = inhibition was -17% [at 11.4 µM].
On to `COc1cc(C2C(C(=O)c3ccc(C)o3)=C(O)C(=O)N2CCc2ccccc2)ccc1O` (stereo not drawn), for which the AC50 result is “inactive”.
Regarding `CC1CCC(=NNC(=O)Cc2ccccc2)CC1` (stereo not drawn), the activity, negative = inhibition is -1.06% [at 2.29 µM].
On to `O=Nc1ccc(NOC(=O)c2ccc(Br)cc2)cc1`, for which the AC50 result is “inactive”.
As for `Cc1onc(-c2c(F)cccc2Cl)c1C(=O)N[C@@H]1C(=O)N2[C@H]1SC(C)(C)[C@H]2C(=O)O`, the activity, negative = inhibition was -13.2% [at 11.4 µM].
`COC(=O)c1[nH]c2ccc(Br)cc2c1NC(=O)CN1CCCc2ccccc21`: the activity, negative = inhibition is -23.9% [at 2.29 µM].
Consider `CC(C)C(=O)Cc1ccc2ccccc2n1`, for which the activity, negative = inhibition was -6.02% [at 11.4 µM].
With `COc1cccc(C2=NOC(C(=O)NCCN3CCOCC3)C2)c1` (stereo not drawn), the AC50 entry is “inactive”.
On the same count and under the same terms, to `CN1CCN(S(=O)(=O)c2cc([N+](=O)[O-])ccc2N2CCCCCC2)CC1` belongs 0.794 µM (active).
Regarding `Cc1ccc(NC(=O)CCc2ccc(S(=O)(=O)NC3CCCCC3)cc2)cc1`, the AC50 was 0.891 µM (active).
Still for that read-out and setting: to `O=C(c1ccccc1)[C@@H]1O[C@H]1c1ccc(-c2ccccc2)cc1` belongs “inactive”; to `O=C(COc1ccc([N+](=O)[O-])cc1)Nc1ccc(C(=O)NCc2cccnc2)cc1`, 12.6 µM (active).
For `C/C(CC/C(C)=N/O)=N/O`, the activity, negative = inhibition is -10.6% [at 11.4 µM].
Consider `Cc1ccc(NCC(=O)N/N=C\c2ccc([N+](=O)[O-])o2)cc1`, for which the AC50 was 25.1 µM (active).
Still for that read-out and setting: as for `Cc1noc(C)c1-c1nc(N2CCOCC2)c2ccccc2n1`, the figure is 6.31 µM (active).
Consider `Cc1ccccc1CSc1nsc(N)n1`, for which the AC50 was 25.1 µM (active).
Still for that read-out and setting: as for `CCCCNC(=O)NC1C(NC(=O)NCCCC)N(C)C(=O)N1C` (stereo not drawn), the entry is “inactive”.
In the case of `Cc1ccc(-n2cnc(=O)c3cccnc32)cc1`, the activity, negative = inhibition was -3.53% [at 2.29 µM].
Turning to `Cc1ccc(C(=O)N/N=C\c2ccc[nH]2)cc1[N+](=O)[O-]`, the activity, negative = inhibition was 16.8% [at 2.29 µM].
For the compound `COC(=O)C(CC(C)C)NC(=O)C(N)Cc1ccccc1` (stereo not drawn) (H-Phe-Leu-OMe; configuration not given here), the AC50 is 14.1 µM (active).
On the same count and under the same terms, as for `CN1CCC(n2[nH]c(-c3ccccc3)c(Cc3ccccc3)c2=O)CC1`, the figure is 3.98 µM (active); as for `Cc1[nH]c2ccccc2c1C(c1ccccn1)N1CCC(C)CC1` (stereo not drawn), 2.24 µM (active); as for `Cc1nc(SCC(=O)NCCc2ccc(Cl)cc2)nc(C)c1C`, 2 µM (active).
For the compound `O=C(Nc1ccc(Cl)c(C(F)(F)F)c1)C1CCCN(S(=O)(=O)c2cnc[nH]2)C1` (stereo not drawn), the AC50 was 0.126 µM (active).
Same read-out and setting: as for `O=C(O)c1ccccc1Nc1ccccc1`, the entry is “inactive”.
As to `COc1ccccc1-c1cncnc1NCCNC(C)=O`, the AC50 was 2 µM (active).
Turning to `Cc1cc(O)c(/C=N/Nc2cccc(Cl)c2)c(=O)o1`, the AC50 was 5.62 µM (active).
As to `CCCCc1c(O)nc(SCCN(C)C)n(-c2ccccc2)c1=O`, the AC50 result is “inactive”.
Take `CC(=O)c1ccc(-n2nnnc2SCC(=O)Nc2cccc(NC(=O)c3ccco3)c2)cc1`: the AC50 is 3.98 µM (active).
Same read-out and setting: as for `Cc1cccc(C)c1NC(=O)C(c1ccc(Cl)cc1Cl)N1CCCCC1` (stereo not drawn), the figure is 3.98 µM (active).
Still for that read-out and setting: to `CCC(=O)N1CCc2cc(S(=O)(=O)NC(C(=O)NCc3ccc(F)cc3)C(C)C)ccc21` (stereo not drawn) belongs 7.08 µM (active).
